# m-calpain inh – inhibitors of pig calpain II, primary screen, biochemical, fluorogenic peptide substrate, 1536-well | purified calpain II, 30 min | inhibition, % at 16 µM | 220,000 compounds, 0.37% hits | AID 1236, 2008;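 active means inhibition above about 50%, limit read from the data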
# KCC2 mod – KCC2 cotransporter modulators, thallium flux, primary screen, cell-based, HEK293 KCC2, FluoZin-2 fluorescence, MLSMR | Solute carrier family 12 member 5 (Homo sapiens), Q9H2X9 | KCC2 cells, thallium flux FluoZin-2 fluorescence | B-score of Tl+ flux slope (higher = more flux/activation; lower = inhibition) at 10 µM | 190,000 compounds, 2.2% hits | AID 1456, 2008;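 active means thallium flux slope and its plate-corrected score both differing from the plate sample mean at a set confidence after two filtering rounds, in either direction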;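 further: slope of fluorescence scaled to starting intensity during 10 to 20 s after thallium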
# Lmaj promast – Leishmania major promastigote growth inhibition, primary screen | 200,000 compounds, 9% hits | AID 1063, 2008 | Leishmania major promastigotes, resazurin fluorescence viability | inhibition, % at 10 µM; in the data active means inhibition above about 50%;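 further: promastigotes grown with compound for 44 hours at 28 °C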
# ROMK mod – ROMK potassium channel modulators, primary screen, cell-based, thallium flux, MLSMR library. B-score at 10 µM. ATP-sensitive inward rectifier potassium channel 1 (Homo sapiens), P48048. AID 1918, 2009. Tet-inducible ROMK, thallium flux fluorescence; actives lie on both sides. 130,000 compounds, 2% hits;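 active means signal ratio slope over the read window, or its plate-corrected B-score, at least 3 SD from the plate mean, either direction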;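 further: B-score of the F/F0 ratio slope over 7 to 12 s after thallium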
# Target sequence (P48048 whole entry, looked up): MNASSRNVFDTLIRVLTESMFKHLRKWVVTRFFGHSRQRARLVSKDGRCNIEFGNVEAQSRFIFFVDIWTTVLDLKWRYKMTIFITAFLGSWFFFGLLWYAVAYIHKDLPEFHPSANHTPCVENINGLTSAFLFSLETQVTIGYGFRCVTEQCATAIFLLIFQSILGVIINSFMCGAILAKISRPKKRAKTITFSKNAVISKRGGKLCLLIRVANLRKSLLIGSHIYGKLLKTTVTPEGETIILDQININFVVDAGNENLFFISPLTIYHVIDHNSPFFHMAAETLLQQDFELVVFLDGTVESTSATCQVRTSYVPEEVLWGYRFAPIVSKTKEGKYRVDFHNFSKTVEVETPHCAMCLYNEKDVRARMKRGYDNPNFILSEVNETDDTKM
# WT yeast gro inh – growth inhibition of WT strain, primary screen, mitochondrial fusion inhibitor project, WT and mutant strains, chemical genetic; mitochondrial fusion phenotypic screen; inhibition, % at 10 µM; 190,000 compounds, 2.1% hits; AID 1362, 2008; in the data active means inhibition above about 58%; tested in S. cerevisiae
# * hit, by the source's call; i = inactive; nt = not tested or not shown. Only some compounds are listed: those with a hit (about 12% of all), similar ones and a draw of the others.
SMILES,m-calpain inh,KCC2 mod,Lmaj promast,ROMK mod,WT yeast gro inh
Cc1cc(C)c(NC(=O)Cn2c(=O)n(-c3ccc(CC(=O)NCC4CCCO4)cc3)c(=O)c3ccccc32)c(C)c1 (stereo not given),-93,nt,-1,1,-12
CCOc1ncccc1C(=O)OCC(=O)NCCc1ccccc1,-8,0.38,5,0.022,-4
Cc1ccc(S(=O)(=O)/N=C2/NC(=O)/C(=C/c3cccnc3)S2)cc1,15,-0.053,-13,nt,-5
O=C(Cn1nc(-c2ccccc2Cl)ccc1=O)Nc1ccc(Br)cc1,9,-0.75,-7,-0.75,48
O=C(CN(c1ccc2c(c1)OCCO2)S(=O)(=O)c1ccccc1)NCc1ccco1,-18,-0.0047,92*,nt,-22
CCOC(=O)c1sc(Nc2nc(OC)cc(OC)n2)nc1C,-41,0.074,54*,-0.29,15
Cc1ccc(Cl)cc1NC(=S)N(Cc1cccnc1)Cc1ccccc1Cl,37,nt,99*,-2.2,27
C[C@@H](C(=O)N1CCNCC1)n1cc(CCCN=C(N)N)nn1,-22,2*,0,nt,-3
Cc1nn(-c2ccccc2)c(N2CCCC2)c1/C=N/NC(=O)c1ccccc1O,-25,-0.66,6,-0.16,7
CCCNC(=O)Nc1nnc(C2CC2)s1,-19,1.7,-3,nt,-9
O=c1[nH]c(SCc2ccc(Cl)cc2)nc2ccccc12,-22,nt,-4,0.83,16
COCCN(C(=O)CCC(=O)Nc1cccnc1)C(C(=O)NC1CCCCC1)c1ccccc1 (stereo not given),14,0.91,-5,nt,3
COc1cc(N2CCCC2)c(OC)cc1/C=C1/NC(=S)NC1=O,40,-2.7,96*,nt,7
O=C(CCCn1cnc([N+](=O)[O-])n1)Nc1ccc(F)c(Cl)c1,-15,1.4,83*,-0.58,-4
COc1ccc(C(=O)Nc2ccccc2C(N)=O)cc1,-6,nt,0,nt,40
COc1cc(/C=C2\SC(=O)N(Cc3ccc(F)cc3)C2=O)cc([N+](=O)[O-])c1O,-9,-2.4,-4,-1.6,62*
Cc1cc(Br)ccc1NC(=O)CN1C(=O)C2C3CC(c4ccccc4)C(C3)C2C1=O (stereo not given),-9,nt,55*,nt,78*
CCOC(=O)c1c(C)c(C(=O)N2CCc3ccccc3C2)c(C)n1CC,0,-4.6*,14,nt,nt
COC(=O)CN(c1nc(C)c(Br)c(OC)n1)S(=O)(=O)c1ccc(C)cc1,13,-0.61,88*,-0.72,37
Cc1nn(CC(=O)NCc2ccccc2)c(=O)c2ccccc12,-15,1.1,-2,nt,-1
Cc1nn(-c2ccccc2Cl)c(Cl)c1/C=N/Nc1nc2ccccc2s1,14,0.54,59*,0.14,10
Cc1cc(N2CCC(C)CC2)nc(-n2nc(C)cc2C)n1,8,-0.26,97*,nt,67*
O=C(CCN1CCc2ccccc2CC1)c1ccc2c(c1)OCCO2,-1,-0.26,89*,-1.1,-4
O=C(Nc1cccc(Cl)c1)c1cc(F)cc2c1OCOC2,-1,nt,nt,nt,nt
COc1ccc(NC(=O)COC(=O)/C=C/c2ccc(OC)c(S(=O)(=O)N3CCOCC3)c2)cc1,-14,0.13,57*,nt,-23
SMILES,m-calpain inh,KCC2 mod,Lmaj promast,ROMK mod,WT yeast gro inh
CN(C)CCNC(=O)c1ccc(COc2ccc(Cl)cc2Cl)cc1,-10,0.87,99*,nt,4
COc1ccc(S(=O)(=O)Oc2ccc3c(c2)O/C(=C\c2cccnc2)C3=O)cc1,-327,nt,86*,-0.1,9
Cc1ccc(S(=O)(=O)Oc2ccccc2/C=N/N=C(N)N)cc1,27,0.045,74*,-2.1,-18
CN1CCN(C2=Cc3cc(Cl)ccc3Sc3cc(F)ccc32)CC1,-16,nt,100*,0.038,95*
CC1CCN(CCCn2c(SCC(=O)Nc3ccccc3Cl)nc3ccccc3c2=O)CC1,29,-0.11,65*,-0.64,12
COC(=O)c1cc(OC)c(OC)cc1NC(=O)c1ccccc1,-93,-0.81,4,nt,-4
CC1Cc2ccccc2N1C(=S)NC(=O)c1ccc(Cl)cc1Cl (stereo not given),14,51*,-4,7.8*,60*
O=C(CCCO)c1ccc2c(c1)OCCO2,-7,0.092,-1,0.8,15
COc1ccccc1NC(=O)c1cc2c(s1)-c1ccccc1S(=O)(=O)C2,-24,0.019,nt,1.5,nt
C=CCc1cc(C=O)cc(OC)c1OCc1ccc(C(=O)O)cc1,-20,-1,-6,0.43,-5
Cc1ccccc1C1CCCN(Cc2nc(C3CC3)no2)C1 (stereo not given),20,0.22,5,0.55,5
Cc1ccccc1Cc1c(C)nc2c(C(=O)N3CCN(Cc4ccc5c(c4)OCO5)CC3)cnn2c1C,nt,-1.2,19,-5.3*,nt
COc1ccccc1-n1nnnc1SCc1cc2c(cc1Br)OCO2,50*,nt,27,nt,14
CC1CCc2nn(CC(=O)N3CCc4ccccc43)cc2C1 (stereo not given),-17,-0.075,-1,nt,-10
COc1ccccc1C(=O)Nc1nc2cc3c(cc2s1)OCCO3,-142,0.12,75*,nt,4
CC1=C(C(=O)Nc2ccccc2)C(c2ccncc2)C(C#N)=C(SCC(=O)Nc2ccccc2)N1 (stereo not given),i,-0.67,99*,nt,2
CC1=C(C)C(=O)NC(Nc2nc(C)c3cc(C)cc(C)c3n2)N1 (stereo not given),nt,-0.38,100*,nt,nt
CCOC(=O)N1CCN(CC(=O)Nc2sccc2C#N)CC1,82*,0.15,8,0.0059,-7
CCCCC1=CC2=C(c3ccco3)C(=O)C(C)(OC(=O)c3ccc(OC)cc3)C(=O)C2=CN1C1CCCCC1 (stereo not given),-62,-1,nt,nt,nt
Cn1c(=O)c(=O)n(C)c2cc(S(=O)(=O)N3CCc4ccccc43)ccc21,17,nt,52*,nt,-12
O=C(NCc1ccco1)c1ccc2c(=O)n(Cc3ccco3)c(SCC(=O)N3CCCC3)nc2c1,-103,-1,24,nt,-1
CCOc1nc2c(c(=O)n(C)c(=O)n2C)n1Cc1ccccc1Cl,-8,-1.2,0,-1.6,-8
COc1ccc(NC(=O)C(c2ccccc2)N2CCN(c3ccccn3)CC2)cc1Cl (stereo not given),-24,0.074,13,0.023,8
CC(C)C[C@@H](CSc1ccc(Br)cc1)N1CCN(CC(C)C)CCC1=O,11,-2.5,nt,nt,nt
CC(=O)Nc1ccc(S(=O)(=O)Oc2ccccc2N2CCCCC2)cc1,-3,-0.25,nt,-0.17,nt
CCOc1ccc(NC(=O)C2=C(C)C(=O)OC23CCC(C)CC3)cc1 (stereo not given),-5,nt,13,nt,17
Cc1ccc(S(=O)(=O)Oc2ccccc2/C=N/NC(N)=S)cc1,9,0.7,-3,-0.0065,-10
